Source: PubChem BioAssay
Values without a mark were called inactive. No rule for the calls is given here.

molecular target: Pantothenate synthetase (Mycobacterium tuberculosis (strain ATCC 25618 / H37Rv)) (UniProt P9WIL5); experiment: Recombinant Mtb pantothenate synthetase (PanC) inhibitors, coupled enzyme, confirmatory (AID 375); conditions: coupled enzyme assay; at 10 µM, stronger effect = higher value;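 also: 0% = full reaction with vehicle and 100% = no enzyme background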
Sequence (P9WIL5 whole entry, looked up): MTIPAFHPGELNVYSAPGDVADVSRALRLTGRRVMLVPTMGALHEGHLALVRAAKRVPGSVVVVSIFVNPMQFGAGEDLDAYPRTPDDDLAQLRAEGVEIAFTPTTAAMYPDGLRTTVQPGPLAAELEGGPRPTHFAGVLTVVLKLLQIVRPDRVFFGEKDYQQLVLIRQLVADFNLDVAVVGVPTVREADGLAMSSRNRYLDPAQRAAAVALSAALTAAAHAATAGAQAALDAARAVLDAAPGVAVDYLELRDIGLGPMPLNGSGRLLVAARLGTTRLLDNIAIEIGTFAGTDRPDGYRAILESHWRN

SMILES	inhibition
CCOC(=O)N1CCC(NC(=O)C2CCCN(C(=O)c3cc4sccc4n3C)C2)CC1 (stereo not drawn)	0%
O=C(O)c1cc2c([nH]c1=O)CCCC2	8%
COc1cc(C2Oc3cc(C4Oc5cc(O)cc(O)c5C(=O)C4O)ccc3OC2CO)ccc1O (stereo not drawn)	0%
O=C1c2ccccc2C(=O)N1CC(O)Cn1nnc2ccccc21 (stereo not drawn)	0%
C=CCOc1ccc(/C(CC)=N/O)c(OC)c1	0%
CC(NO)C(C)(C)NO (stereo not drawn)	8%
COC(=O)c1cn(NC(=O)C2CCCO2)c(=O)c2ccccc12 (stereo not drawn)	0%
Cc1c(NC(=O)c2ccc(=O)oc2)c(=O)n(-c2ccccc2)n1C	6%
CCC(C)N=C1SCC(C)(/C=N/O)S1 (stereo not drawn)	0%
CCOC(=O)c1sc(NC(=O)CSc2nnnn2-c2ccccc2)c(C(=O)OCC)c1C	0%
CC(=O)Nc1ccc(OC(=O)c2cccs2)cc1	0%
O=C(O)C1C2CCC(C2)C1C(=O)NCCCn1ccnc1 (stereo not drawn)	12%
COc1ccccc1OCc1nc2ccccc2[nH]1	0%
CC1(C)CC(=O)c2cnc(NC(=O)CSc3nc4ccccc4o3)nc2C1	0%
COc1cc(-c2nc(S(=O)(=O)c3ccc(C)cc3)c(N(C)C)o2)cc(OC)c1OC	3%
Nc1nc(CN2CCOCC2)cs1	1%
Cc1cc(NC(=O)CSc2nc(C3CCCCC3)nc3ccccc23)no1	0%
COc1ccc(S(=O)(=O)NCc2ccco2)cc1-c1nnc2c3ccccc3c(C)nn12	8%
